High-throughput results: PubChem BioAssay, National Center for Advancing Translational Sciences (NCATS)
KAT2A inh = blocks human GCN5L2 histone acetyltransferase | Potency, µM (top dose mostly 58.9 µM), without a hit: at the highest dose activity change, negative = inhibition, most hits filed as inhibitors | Q92830 | hit rate 0.21% among 390,000 | GCN5L2 HAT assay, ThioGlo1 CoA-SH fluorescence
Target sequence (Q92830 whole entry, looked up): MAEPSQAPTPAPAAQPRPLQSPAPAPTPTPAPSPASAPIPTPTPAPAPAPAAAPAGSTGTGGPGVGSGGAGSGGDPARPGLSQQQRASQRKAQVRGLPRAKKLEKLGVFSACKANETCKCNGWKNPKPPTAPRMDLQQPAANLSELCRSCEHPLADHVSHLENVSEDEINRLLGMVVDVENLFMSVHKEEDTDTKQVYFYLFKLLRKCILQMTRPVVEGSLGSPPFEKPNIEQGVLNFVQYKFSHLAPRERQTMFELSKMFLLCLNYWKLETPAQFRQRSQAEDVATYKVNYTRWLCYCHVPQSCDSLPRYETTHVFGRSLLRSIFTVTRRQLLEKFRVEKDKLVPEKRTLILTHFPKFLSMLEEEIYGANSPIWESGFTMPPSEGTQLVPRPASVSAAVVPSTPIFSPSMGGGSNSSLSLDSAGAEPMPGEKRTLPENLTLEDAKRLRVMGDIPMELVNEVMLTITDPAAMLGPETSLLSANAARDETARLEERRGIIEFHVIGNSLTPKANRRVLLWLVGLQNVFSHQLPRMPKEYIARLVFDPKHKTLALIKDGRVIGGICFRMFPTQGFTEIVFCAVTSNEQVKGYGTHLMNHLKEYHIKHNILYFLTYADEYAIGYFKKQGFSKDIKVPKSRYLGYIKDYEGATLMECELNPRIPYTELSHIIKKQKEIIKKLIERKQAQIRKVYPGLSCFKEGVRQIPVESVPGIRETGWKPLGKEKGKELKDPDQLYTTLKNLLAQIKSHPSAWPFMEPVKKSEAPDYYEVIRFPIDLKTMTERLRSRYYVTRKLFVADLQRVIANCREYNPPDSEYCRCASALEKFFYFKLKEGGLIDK
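Titration-based screen in which CoA formation is detected via maleimide probe ThioGlo1 (50uM) turning fluorescent on thiol reaction; substrates H3(1-25) 75uM and acetyl-CoA 70uM, GCN5L2 20nM, 20 min incubation at room temperature.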
PLK1 PBD inh = inhibitors of human PLK1 polo-box domain binding; P53350; Plk1 PBD binding of FITC phosphopeptide, fluorescence polarization; hit rate 2.8% among 360,000; Potency, µM, without a hit: max response, negative = inhibition, hits mostly inhibitors; note: series mostly up to about 57 µM; nearly all actives have a fitted effect of over 65% in size
VDR inh = blocks the human vitamin D receptor. P11473. VDR-SRC2-3 peptide fluorescence polarization, 2 h. Potency, µM, for inactives: max response, negative = inhibition, usual class: inhibitors. hit rate 0.93% among 400,000
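Fluorescence polarization assay of small-molecule disruption of VDR binding to coregulator peptide SRC2-3. Compounds and controls pin-transferred, then read after 2 h incubation at ambient room temperature.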
ALOX12 inh = blocks human arachidonate 12S-lipoxygenase; AID 1671190; hit rate 1.1% among 580,000; purified 12hLO, xylenol orange hydroperoxide absorbance; P18054; Potency, µM (series often up to 108 µM), for inactives: top-dose activity change, negative = inhibition, most hits filed as inhibitors
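Purified human 12hLO (150 nM final) in 25 mM Hepes, 0.01% Triton X-100, pH 7.0 was preincubated 15 min at room temperature with compound. Then 40 uM arachidonic acid was added, 30 min. Hydroperoxide was read by Fe-XO absorbance ratio 573/405 nm.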
* = called active by the depositor; [ ] = dose if it differs, or a comment. This is a sample that favours compounds with a hit; in the whole collection about 3% have one here. Calls come from the whole dose curve; as a rule, active = well fitted curve in the direction sought with a large enough effect; inconclusive = small, poorly fitted or top-dose-only effect, or another doubt; inactive = no such curve, though single readings can be large; an effect the other way counts as inactive or inconclusive. % is set by controls: 0 for no effect and ±100 for the full control effect; potency is the fitted concentration of half-maximal effect.

What do the screens show for `COc1ccc2c(c1)nc1n2[C@@H](CNCc2ccccc2)COC1`?
ALOX12 inh: -4%[176 µM]

What do the screens show for `CC(OC(=O)CSc1ccc([N+](=O)[O-])cc1)C(=O)NCc1ccco1` (stereo not drawn)?
KAT2A inh: -18%; PLK1 PBD inh: -14%; VDR inh: -1%; ALOX12 inh: -8%

What do the screens show for `CC(C)CC1C(=O)N(Cc2cn(Cc3ccco3)nn2)CCS(=O)(=O)N1Cc1ccc(-c2cccc(CO)c2)cc1` (stereo not drawn)?
PLK1 PBD inh: -11%; ALOX12 inh: 22µM*

How did COc1ccccc1C(=O)NC(=S)Nc1cc(C(=O)O)ccc1C do in these assays?
KAT2A inh: -6%; PLK1 PBD inh: inconclusive; VDR inh: -27%; ALOX12 inh: inconclusive

What do the screens show for `COC1=CC(=O)C(O)=C/C1=C\C=C\c1ccccc1`?
KAT2A inh: -15%; VDR inh: 2.8µM*

What do the screens show for `CCn1c(N2CCN(Cc3ccc(Cl)cc3Cl)CC2)nc2c1c(=O)[nH]c(=O)n2C`?
ALOX12 inh: -7%

Results for Cc1cccc(C)c1OCC(=O)NCc1nnc(SCC(=O)NC2CCCCC2C)n1C (stereo not drawn) ?
KAT2A inh: -22%; PLK1 PBD inh: 3%; VDR inh: -17%; ALOX12 inh: 7.1µM*

What do the screens show for `CNC(=O)c1ccc(NC(=O)CSCc2csc(-c3ccccc3)n2)cc1`?
ALOX12 inh: -3%

What do the screens show for `CCNC(=O)N1CCN(CCCC(c2ccc(F)cc2)c2ccc(F)cc2)CC1`?
KAT2A inh: -6%; PLK1 PBD inh: -2%; VDR inh: 0%; ALOX12 inh: 35µM*

How did CCCc1c(-c2ccccc2)ncn1Cc1ccccc1OC do in these assays?
PLK1 PBD inh: -1%; ALOX12 inh: -34%

How did COc1cc(/C=C/C(=O)O)cc(S(=O)(=O)N2CCc3ccccc32)c1OC do in these assays?
KAT2A inh: -3%; PLK1 PBD inh: 3%; VDR inh: 9%; ALOX12 inh: 61%

What do the screens show for `CCOc1cc(/C=N/N=C2/NC(=O)C(CC(=O)O)S2)ccc1OCc1ccc(Cl)cc1Cl` (stereo not drawn)?
KAT2A inh: -10%; PLK1 PBD inh: 27µM*; VDR inh: 5%

How did C=CCN(c1ccc(C(=O)Nc2ccc(NC(C)=O)cc2)cc1)S(C)(=O)=O do in these assays?
KAT2A inh: -7%; PLK1 PBD inh: 21µM*; VDR inh: 35µM*; ALOX12 inh: 4%

How did CCOC(=O)COc1ccc2c(C)c(C)c(=O)oc2c1C do in these assays?
ALOX12 inh: -19%

Results for CCCC/C(C)=N/NC(=S)Nc1ccccc1 ?
ALOX12 inh: 6.3µM*

How did Cc1ccc(-c2ccc(CCC(=O)O)n2C(C)C)cc1 do in these assays?
KAT2A inh: -1%; PLK1 PBD inh: inconclusive; VDR inh: 0%; ALOX12 inh: -15%

What do the screens show for `CCN(CC)C(=O)C1=C(C)N(Cc2ccccc2)C(=O)NC1c1ccc(F)cc1F` (stereo not drawn)?
ALOX12 inh: 10%

What do the screens show for `O=[N+]([O-])c1ccc(-c2nc(Nc3ccc(I)cc3)c3ccccc3n2)cc1`?
ALOX12 inh: -11%

How did CN(C(=O)CSc1nnc(Nc2ccccc2)s1)c1c(N)n(Cc2ccccc2)c(=O)[nH]c1=O do in these assays?
KAT2A inh: -3%; PLK1 PBD inh: 21µM*; VDR inh: -4%; ALOX12 inh: 0%

How did Cc1ccc(S(=O)(=O)Nc2cccc(-c3cn4ccsc4n3)c2)cc1 do in these assays?
KAT2A inh: -7%; PLK1 PBD inh: 3%; VDR inh: 20%; ALOX12 inh: inconclusive

Results for COc1ccc(NC(=S)NC(NC(=O)/C=C/c2ccccc2)C(Cl)(Cl)Cl)cc1 (stereo not drawn) ?
KAT2A inh: 1µM*; PLK1 PBD inh: -14%; VDR inh: 9%; ALOX12 inh: 9%

What do the screens show for `CCC(CC)CN1CCC2(CC1)CC1C(=O)N(CC)C(=O)N1C2` (stereo not drawn)?
ALOX12 inh: 15%

What do the screens show for `C[S+](C)/N=C(\[O-])c1cccc(F)c1`?
ALOX12 inh: 40%

Results for O=C(O)c1cccc(S(=O)(=O)Nc2ccc3oc(=O)sc3c2)c1 ?
KAT2A inh: inconclusive; PLK1 PBD inh: inconclusive; VDR inh: 89µM*; ALOX12 inh: -18%

Results for COc1ccc(NC(=S)NC(NC(=O)CCl)C(Cl)(Cl)Cl)c([N+](=O)[O-])c1 (stereo not drawn) ?
KAT2A inh: -18%; PLK1 PBD inh: 12µM*; VDR inh: 89µM*

Results for CN(C)CC1(O)CCC2(CCN(C(=O)CCc3nc(-c4ccccc4)no3)CC2)CC1 ?
ALOX12 inh: 51%

What do the screens show for `COc1ccc(C)cc1Nc1n[n+](-c2ccccc2)c(-c2cc(OC)c(OC)cc2Br)s1`?
KAT2A inh: -8%; PLK1 PBD inh: -25%; VDR inh: 4%; ALOX12 inh: 40µM*

How did CC(C)N1CCc2c(sc(NC(=S)NC(=O)c3ccccc3)c2C#N)C1 do in these assays?
KAT2A inh: 36%; PLK1 PBD inh: inconclusive; VDR inh: -9%; ALOX12 inh: inconclusive

What do the screens show for `CCCCCn1c(-c2ccco2)nc2nc3ccccc3nc21`?
KAT2A inh: -24%; PLK1 PBD inh: -3%; VDR inh: 12%; ALOX12 inh: 35µM*

What do the screens show for `COc1ccc(/C=C(/C#N)C(=O)Nc2cccc3ncccc23)cc1OC`?
ALOX12 inh: 16µM*

Results for CCC(C)NC(=O)C1=CC(c2cc(OC)ccc2OC)=NS(=O)(=O)N1C (stereo not drawn) ?
ALOX12 inh: -6%

Results for COc1ccc2ccc3c(c2c1)N=C[C@]1(O3)N(C)c2ccccc2C1(C)C ?
KAT2A inh: inconclusive; PLK1 PBD inh: 3µM*; VDR inh: -12%; ALOX12 inh: inconclusive

Results for CCCNc1nc(NCc2ccccc2OC)c2cnn(C)c2n1 ?
KAT2A inh: -12%; VDR inh: 9%; ALOX12 inh: 40µM*

How did CCOc1cc(C2/C(=C(/O)c3ccc(OC(C)C)cc3)C(=O)C(=O)N2CCCOC)ccc1O (stereo not drawn) do in these assays?
KAT2A inh: -26%; PLK1 PBD inh: -3%; VDR inh: 10%; ALOX12 inh: 20µM*

Results for O=C(Cc1ccccc1)NC1CCN(C(=O)NCc2ccccc2)CC1 ?
KAT2A inh: -7%; PLK1 PBD inh: 27µM*; VDR inh: -5%; ALOX12 inh: 7%

How did c1cncc(-c2nnc(-c3cccnc3)nn2)c1 do in these assays?
KAT2A inh: -9%; PLK1 PBD inh: 6.7µM*; VDR inh: -50%; ALOX12 inh: inconclusive

How did COc1ccc([C@H]2N[C@]3(CCCN(Cc4ccc(F)cc4)C3=O)[C@H]3C(=O)N(Cc4ccccc4)C(=O)[C@@H]23)cc1 do in these assays?
PLK1 PBD inh: -8%; ALOX12 inh: 35µM*

Results for O=S(=O)(Nc1nc2ccccc2nc1NCc1ccc(Cl)cc1)c1cccc2nsnc12 ?
ALOX12 inh: 0%
